The results in this text go back to PubChem BioAssay AID1851 (National Center for Advancing Translational Sciences (NCATS), 2009).

Several values for one entry are separate records, joined by “and”; a condition that tells them apart may be missing. Equal values may be shown once. Among all 16,000 compounds or so, about 5,800 (36%) were called active. Inconclusive results (about 23%) are left out. Some of the results follow. Unmarked numbers belong to inactive results. Calls come from the whole dose curve; as a rule, active = well fitted curve in the direction sought with a large enough effect; inconclusive = small, poorly fitted or top-dose-only effect, or effect the other way; inactive = no such curve, though single readings can be large or run the other way.
% is set by controls: 0 for no effect and ±100 for the full control effect.

Sequence of Cytochrome P450 2C19 (Homo sapiens) (P33261 whole entry, looked up): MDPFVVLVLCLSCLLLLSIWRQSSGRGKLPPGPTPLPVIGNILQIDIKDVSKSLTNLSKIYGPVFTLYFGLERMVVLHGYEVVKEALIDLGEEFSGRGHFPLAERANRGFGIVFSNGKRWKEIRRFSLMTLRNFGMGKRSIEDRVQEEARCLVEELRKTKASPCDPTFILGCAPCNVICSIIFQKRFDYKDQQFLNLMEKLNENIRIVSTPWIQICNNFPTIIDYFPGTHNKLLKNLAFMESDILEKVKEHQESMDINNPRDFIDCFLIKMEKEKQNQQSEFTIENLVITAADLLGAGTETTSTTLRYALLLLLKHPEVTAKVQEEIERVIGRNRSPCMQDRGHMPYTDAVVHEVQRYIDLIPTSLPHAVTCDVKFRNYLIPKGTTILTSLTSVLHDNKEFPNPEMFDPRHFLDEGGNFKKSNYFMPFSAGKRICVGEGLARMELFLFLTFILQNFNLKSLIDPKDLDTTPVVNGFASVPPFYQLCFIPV

The experiment concerns the target Cytochrome P450 2C19 (Homo sapiens) (UniProt P33261). Put plainly: Cytochrome panel assay with activity outcomes. The conditions noted are these: recombinant CYP, pro-luciferin dealkylation, luminescence, p450-cyp2c19; series mostly up to 57.1 µM; activity, negative = inhibition: at the top concentration.
Turning to `CC(C)NC(=O)CC(=O)N/N=C/c1ccc(F)cc1`, the “activity, negative = inhibition” value was 23%.

As usually defined, the AC50 is the concentration giving half of the maximal activity seen. For `O=C(O)c1ccc(Nc2ccnc3cc(Cl)ccc23)cc1O`, the “activity, negative = inhibition” value is -17.2% [at 11.4 µM].

`O=c1[nH]ccc2c(O)cccc12`: the “activity, negative = inhibition” value is 11.1%.

With `Cn1c(=O)c2cc(S(=O)(=O)NCCC(=O)Nc3ccc(Cl)cc3)ccc2n(C)c1=O`, the “activity, negative = inhibition” value was -26.7%.

On to `Nc1ccccc1Oc1ncc(C(F)(F)F)cc1Cl`, for which the AC50 is 7.94 µM (active).

Take `Nc1nc(Cl)cc(N2CCC(c3cc(-c4ccc(Cl)cc4Cl)n[nH]3)CC2)n1`: the AC50 is 3.98 µM (active).

As to `Cc1cccc(CNc2nc(-c3cccnc3)nc3ccccc23)c1`, the concentration at half-maximal activity (AC50) is 10 µM (active).

For the compound `COc1ccc(-n2c(=O)c(-c3cccs3)nc3cnc(Nc4cccc(OC)c4)nc32)cc1`, the “activity, negative = inhibition” value was -16.8%.

On to `Cn1cc(-c2nc3cnc(Oc4ccccc4)nc3n(Cc3cccs3)c2=O)c2ccccc21`, for which the “activity, negative = inhibition” value was -11%.

`CN(C)c1nc(-c2ccccc2C(F)(F)F)nc2ccccc12`: the “activity, negative = inhibition” value was -29.3%.

For the compound `CC(C)NC(=O)N1CCC2(CC1)CCN(C(=O)c1ccncc1)CC2`, the “activity, negative = inhibition” value was 29.5%.

As for `CN(C)/C=C/C(=O)c1ccc(Cl)cc1`, the concentration at half-maximal activity (AC50) is 11.2 µM (active).

As to `O=[N+]([O-])c1ccc2nc(-c3ccc(Cl)cc3)n(OCc3ccccc3)c2c1`, the “activity, negative = inhibition” value is 20.2%.

Consider `COc1ccc(C(=O)n2c(SC)nc3cc4c(cc32)OCCO4)cc1`, for which the AC50 was 10 µM (active).

With `CCCCNC(=O)C1C2C=CC3(CN(Cc4ccccc4Cl)C(=O)C13)O2` (stereo not given), the AC50 was 20 µM (active).

Consider `COc1ccc(-c2nc3cnc(N4CCN(C)CC4)nc3n(C)c2=O)cc1`, for which the “activity, negative = inhibition” value was -40.9%.

`O=C1CCCCC(=O)c2ccccc2N1`: the “activity, negative = inhibition” value was -6.61%.

For `COc1cccc(-c2ccc3ncnc(NCCc4c[nH]c5ccc(OC)cc45)c3c2)c1`, the concentration at half-maximal activity (AC50) is 3.16 µM (active).

Consider `C=C(C)C(=O)N1CC2(CC(c3cccc(NC(=O)c4ccccc4)c3)=NO2)C[C@@H]1C(N)=O` (stereo not given in full), for which the “activity, negative = inhibition” value was -42%.

On to `CN(C)c1ccc(-c2cncnc2Nc2ccc(F)cc2)cc1`, for which the AC50 was 0.794 µM (active).

For the compound `CNc1nc(C)cc(C)c1S(=O)(=O)c1ccc(C)cc1`, the AC50 was 0.631 µM (active).

Turning to `C/C(CCN1CCc2nc(-c3ccccc3)c(-c3ccccc3)cc2C1)=N\O[C@@H](C)c1cn([C@H](CO)Cc2ccccc2)nn1`, the activity, negative = inhibition was -17.8% [at 11.4 µM] and -16.4% [at 11.4 µM].

For `Cc1nc2cnc(Oc3ccccc3)nc2n(CCc2ccccc2)c1=O`, the “activity, negative = inhibition” value was -27.8%.

As for `Cc1nc2ccccn2c1/C(O)=C1\C(=O)C(=O)N(CCN2CCOCC2)C1c1cccnc1` (stereo not given), the “activity, negative = inhibition” value was -29%.

As for `CN1CCN(c2nc(-c3ccccc3)cc(C(F)(F)F)n2)CC1`, the half-maximal activity concentration (AC50) was 8.91 µM (active).

Turning to `N#CCCn1c(=O)c(-c2ccc(F)cc2)nc2cnc(Oc3cccc(Cl)c3)nc21`, the “activity, negative = inhibition” value was 24.7%.

`CCNc1ncc2nc(C)c(=O)n(CCc3ccccc3)c2n1`: the AC50 is 0.316 µM (active).

`COCCNC(=O)CSc1ncnc2sccc12`: the “activity, negative = inhibition” value is -22.8%.

Consider `CN(C(=O)Cn1nnc(-c2cccc(C(F)(F)F)c2)n1)C1CCCCC1`, for which the “activity, negative = inhibition” value is 7.73%.

For `Oc1c(Br)cc(Br)cc1CN(Cc1cc(Br)cc(Br)c1O)C1CCCCC1`, the AC50 is 0.316 µM (active).

For the compound `COc1ccc2c(C=Nc3c(C)n(C)n(-c4ccccc4)c3=O)c(O)n(Cc3ccco3)c(=O)c2c1`, the AC50 was 10 µM (active).

Regarding `Cn1c(-c2ccc(CN3CCCCC3)o2)nc2ccccc21`, the “activity, negative = inhibition” value is -21.4%.

Consider `O=C(/C=C\NCC(=O)c1ccccc1)c1ccc(F)cc1`, for which the AC50 is 2 µM (active).

In the case of `Cc1ccccc1-c1cncnc1NCc1ccccc1`, the AC50 is 2 µM (active).

`Cc1cc2nc(CCN(C(=S)NCC(C)C)C3CCCC3)[nH]c2cc1C`: the concentration at half-maximal activity (AC50) is 2.24 µM (active).

For the compound `COc1ccc(N2CCN(c3nc(Nc4ccc(F)cc4)nc(OC)n3)CC2)cc1`, the “activity, negative = inhibition” value was -29%.

On to `O=c1n(-c2ccccc2)c(=O)n2n1CC[C@H]1/C(=N\OC[C@@H](O)COCc3ccco3)[C@H]3O[C@@H]3[C@@H](O)[C@@H]12`, for which the activity, negative = inhibition is 18.2% [at 11.4 µM] and 1.03% [at 11.4 µM].

On to `CCCc1cc(=O)oc2cc(OCc3cc(OC)c(OC)c(OC)c3)c(Cl)cc12`, for which the “activity, negative = inhibition” value is 4.84%.

`CCCC1(C(=O)OC)C=C2C(=C(C)C(=O)C2C)CN1` (stereo not given): the “activity, negative = inhibition” value was -44.1%.

Take `CCOC(=O)Cc1csc(NC(=O)c2ccc(Cl)nc2)n1`: the AC50 was 10 µM (active).

As to `CC1Cc2ccccc2N1C(=O)CSc1nnnn1C(C)C` (stereo not given), the half-maximal activity concentration (AC50) was 4.47 µM (active).

As to `CCOC(=O)C1=C(COc2ccc(F)cc2Cl)NC(=O)NC1c1cc(C)ccc1C` (stereo not given), the AC50 is 7.08 µM (active).

`COc1ccc2[nH]cc(CCNc3ncnc4ccc(-c5ccccc5C#N)cc34)c2c1`: the AC50 is 2 µM (active).

On to `COc1ccc(C(=O)NCS(=O)(=O)c2ccc(C)cc2)cc1`, for which the concentration at half-maximal activity (AC50) was 6.31 µM (active).

Take `Cc1noc(C)c1-c1ccc2ncnc(N3CCOCC3)c2c1`: the “activity, negative = inhibition” value is -43.8%.

Regarding `CC(C)(C)NC(=O)Cn1cnc([N+](=O)[O-])n1`, the “activity, negative = inhibition” value is -15.5%.

With `CC(C)CN1CCCC2(CCN(C(=O)c3cc(C(F)(F)F)cc(C(F)(F)F)c3)CC2)C1`, the “activity, negative = inhibition” value was -8.77%.

As to `COc1ccc(N(CC(=O)NN=C2CCCC2)S(=O)(=O)c2ccccc2)cc1`, the AC50 is 6.31 µM (active).

As for `CC(C)Cn1cnc2c(Sc3c([N+](=O)[O-])ncn3C)nc(N)nc21`, the activity, negative = inhibition was 17.8% [at 11.4 µM].

Consider `Cc1ccc(-c2csc(C(C#N)=C3CCCC3)n2)cc1`, for which the AC50 was 2.24 µM (active).
